Some test systems named below: HCT-15 colon; HT29 colon; SNB-75 CNS; SNB-19 CNS; U251 CNS; PC-3 prostate; SK-MEL-5 melanoma; UACC-62 melanoma; SK-MEL-28 melanoma; SK-MEL-2 melanoma; EKVX NSCLC; SN12C renal; UO-31 renal; TK-10 renal; ACHN renal; CAKI-1 renal; A498 renal; CCRF-CEM leukemia; MOLT-4 leukemia; LOX IMVI melanoma.
Common to all, as to assay: NCI-60 one-dose screen, 48 h (100 = growth as untreated, 0 = no growth, -100 = all killed)
Common to all, as to conditions: 10 µM

Molecules are shown by their SMILES. The panel holds about 83,000 compounds, 20% with a hit somewhere; the sample as a whole holds those more often.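 The endpoint reported here, percent growth, reads 100 for growth as untreated, 0 for no net growth and -100 for all cells dead.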 Values without a mark were called inactive. The source made the active and inactive calls. Rule for the calls: active = growth percent below 10; inactive = the rest.

For `Cc1cccc(NC(=O)CSc2nc3ccc(F)cc3c(=O)n2-c2ccc(Cl)cc2)c1C`, the growth in the assay with HCT-15 colon was 70.5%; in the assay with HT29 colon, 76.3%; with SNB-75 CNS, -20.7% (active); in the assay with SNB-19 CNS it was 7.05% (active); in the assay on U251 CNS, 48.8%; in the assay with PC-3 prostate, 68.9%. For the same molecule, the growth in the assay on SK-MEL-5 melanoma is 88.2%; with UACC-62 melanoma it was 80.8%; in the assay on SK-MEL-28 melanoma, 74.3%; with SK-MEL-2 melanoma, 73.1%; in the assay with EKVX NSCLC, 75%; in the assay with SN12C renal it was 64.1%. The growth with UO-31 renal is 39.6%; in the assay with TK-10 renal, 108%; in the assay with ACHN renal, 37.8%; with CAKI-1 renal, -21.6% (active); in the assay on A498 renal, 108%; with CCRF-CEM leukemia, 94.4%.

As for `C=C1CCC2C3(C)COC(c4c(F)cccc4F)OC3CCC2(C)C1C/C=C1/C(=O)OCC1O` (stereo unspecified), the growth in the assay with HCT-15 colon is -18.7% (active); in the assay on HT29 colon, 3.23% (active); with SNB-75 CNS, 23.2%; in the assay with SNB-19 CNS, -7.73% (active); in the assay with PC-3 prostate it was 5.05% (active); in the assay on SK-MEL-5 melanoma, -65.5% (active). In addition, the growth in the assay with UACC-62 melanoma is -4.04% (active); with SK-MEL-28 melanoma, -51.2% (active); with SK-MEL-2 melanoma, -44.7% (active); with EKVX NSCLC, 3.87% (active); in the assay with SN12C renal, -24.1% (active); in the assay with UO-31 renal it was -91.6% (active). Also, the growth in the assay on TK-10 renal is -23.2% (active); in the assay with ACHN renal, -97.8% (active); in the assay on CAKI-1 renal it was 2.15% (active); in the assay on A498 renal, 141%; with CCRF-CEM leukemia, 13.9%; in the assay on MOLT-4 leukemia, 11.4%.

For the molecule `CSc1nc(-c2cccc(C)c2)c2cc(-c3ccccc3)n(C)c2n1`, the growth in the assay on HCT-15 colon is 15.3%; with HT29 colon, 9.09% (active); in the assay on SNB-75 CNS, -2% (active); in the assay on SNB-19 CNS, 30.2%; with PC-3 prostate, 21.7%; in the assay on SK-MEL-5 melanoma, -44.7% (active). In addition, the growth is 11.1% in the assay with UACC-62 melanoma; 21.4% in the assay with LOX IMVI melanoma; 34.7% in the assay on SK-MEL-28 melanoma; 12.2% in the assay on SK-MEL-2 melanoma; 18.4% in the assay on EKVX NSCLC; 20% with SN12C renal. In addition, the growth in the assay with UO-31 renal was 29.8%; in the assay on TK-10 renal it was 58.1%; in the assay on ACHN renal, 32.4%; in the assay on CAKI-1 renal, 26.2%; with A498 renal, 65.5%; with CCRF-CEM leukemia, 17.5%. Also, the growth in the assay on MOLT-4 leukemia was 16.8%.

On to `CC(=O)NS(=O)(=O)c1ccc(NC(=O)CSC2=NC(c3ccccc3)C(C(C)=O)=C(C)N2)cc1` (stereo unspecified), for which the growth in the assay on HCT-15 colon was 101%; in the assay on HT29 colon, 114%; with SNB-75 CNS, 99%; in the assay on SNB-19 CNS, 104%; in the assay with PC-3 prostate, 110%; in the assay on SK-MEL-5 melanoma, 101%. The growth in the assay with UACC-62 melanoma is 98.5%; in the assay on LOX IMVI melanoma, 94.9%; with SK-MEL-2 melanoma, 115%; in the assay on EKVX NSCLC, 104%; with SN12C renal, 111%; in the assay with UO-31 renal it was 91.5%. For the same molecule, the growth is 111% in the assay with ACHN renal; 99.4% in the assay with CAKI-1 renal; 133% in the assay on A498 renal; 95.4% with CCRF-CEM leukemia; 109% in the assay on MOLT-4 leukemia.

Take `COC(=O)C(Cc1ccc(O)c(O)c1)NC(=O)C(CSC/C=C(\C)CCCC(C)CCCC(C)CCCC(C)C)NC(C)=O` (stereo unspecified): the growth with HCT-15 colon was 15.5%; in the assay on HT29 colon, 40.5%; in the assay on SNB-75 CNS, 42.8%; in the assay with SNB-19 CNS it was 10.8%; in the assay on PC-3 prostate, 2.28% (active); with SK-MEL-5 melanoma it was 36.8%. Also, the growth is 13% in the assay with UACC-62 melanoma; 19.7% with LOX IMVI melanoma; 74.5% with SK-MEL-2 melanoma; 47% in the assay with EKVX NSCLC; 26.3% in the assay with SN12C renal; 43.7% with UO-31 renal. Besides, the growth in the assay with TK-10 renal is 45.3%; with ACHN renal it was 31.4%; in the assay on CAKI-1 renal, 28.4%; in the assay on A498 renal, 102%; with MOLT-4 leukemia, 7.78% (active).

Regarding `CCOc1ccc(Nc2nc3ccccc3nc2Nc2ccc(OCC)cc2)cc1`, the growth was 26.8% in the assay with HCT-15 colon; 27.9% with HT29 colon; 90.9% in the assay on SNB-75 CNS; 39.7% in the assay with SNB-19 CNS; 19.8% with PC-3 prostate; 81.6% in the assay with SK-MEL-5 melanoma. For the same molecule, the growth in the assay with UACC-62 melanoma is 73.3%; with LOX IMVI melanoma, 83.8%; in the assay with SK-MEL-28 melanoma, 99%; with SK-MEL-2 melanoma it was 89%; with EKVX NSCLC, 46.6%; in the assay on SN12C renal, 54.7%. The growth in the assay on UO-31 renal was 54.9%; in the assay on TK-10 renal, 72%; with ACHN renal, 52.9%; in the assay on CAKI-1 renal it was 51.4%; with A498 renal it was 69.1%; in the assay with CCRF-CEM leukemia, 23.7%. Further, in the assay on MOLT-4 leukemia, the growth is 9.99% (active).

As to `CCOc1ccc(/C=N/NC(=O)Cn2nc(Cc3ccccc3)c3onc(C)c3c2=O)cc1`, the growth is 63.1% in the assay with HCT-15 colon; 42% in the assay with HT29 colon; -23.7% (active) in the assay with SNB-75 CNS; -3.49% (active) in the assay with SNB-19 CNS; 22.5% with PC-3 prostate; 68.3% in the assay on SK-MEL-5 melanoma. In addition, the growth is 36.9% in the assay on UACC-62 melanoma; 14.2% in the assay with LOX IMVI melanoma; 54.3% in the assay on SK-MEL-28 melanoma; 3.12% (active) with SK-MEL-2 melanoma; 23.9% in the assay with EKVX NSCLC; 8.3% (active) in the assay on SN12C renal. Further, the growth was -2.49% (active) in the assay with UO-31 renal; 25.6% in the assay on TK-10 renal; 6.42% (active) with ACHN renal; 12% with CAKI-1 renal; -6.43% (active) in the assay on A498 renal; 86.6% with CCRF-CEM leukemia. Also, the growth with MOLT-4 leukemia was 79.6%.

For `O=C(CNc1nc(-c2ccccc2)cs1)Nc1ccc(Br)cc1`, the growth in the assay with HCT-15 colon is -89.4% (active); in the assay on HT29 colon, -55.8% (active); in the assay on SNB-75 CNS it was -3.24% (active); with SNB-19 CNS, -99.4% (active); with PC-3 prostate, -27.8% (active); in the assay on SK-MEL-5 melanoma, -99.8% (active). In addition, the growth was -84.1% (active) in the assay with UACC-62 melanoma; -98.7% (active) in the assay on LOX IMVI melanoma; -96.3% (active) in the assay on SK-MEL-28 melanoma; -76.8% (active) with SK-MEL-2 melanoma; -95.9% (active) in the assay with EKVX NSCLC; -90.3% (active) with SN12C renal. Further, the growth in the assay on UO-31 renal was -98.2% (active); in the assay on TK-10 renal, -95.3% (active); in the assay with ACHN renal, -100% (active); with CAKI-1 renal, -92.3% (active); in the assay with A498 renal, -89.6% (active); in the assay with CCRF-CEM leukemia, 5.21% (active). Moreover, in the assay with MOLT-4 leukemia, the growth is -12.4% (active).
